Results from PubChem BioAssay (NCATS).
Records with an inconclusive call do not appear. Calls of active or inactive are those of the source. The call rests on the fitted dose curve; in most records, active means well fitted curve in the direction sought with a large enough effect; inconclusive means small, poorly fitted or top-dose-only effect, or another doubt; inactive means no such curve, though single readings can be large; an effect the other way counts as inactive or inconclusive.

How the values were obtained:
[1] = OV-KATE Cancer Cell Toxicity qHTS against the NCATS CANVASS Library (AID 1347345)
Summary of the method: (§1)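 Quantitative HTS format: an 11-concentration series was applied to 1000 cells/well following a 4-hour attachment. Cultures ran 72 hours before ATP luminescence detection by CellTiter-Glo.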

[2] = HPAF-II Cancer Cell Toxicity qHTS against the NCATS CANVASS Library (AID 1347346); further: nearly all actives have a fitted effect of over 55% in size
Summary of the method: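 1000 HPAF-II cells/well; 4 h pre-incubation; 11-pnt compound titration; 72 h, 37 degrees C/5% CO2; CellTiter-Glo, 15 min RT; luminescence read.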

[3] = UWB1.289 Cancer Cell Toxicity qHTS against the NCATS CANVASS Library (AID 1347347); further: nearly all actives have a fitted effect of over 60% in size
Summary of the method: as §1

[4] = OV-SAHO Cancer Cell Toxicity qHTS against the NCATS CANVASS Library (AID 1347348); further: nearly all actives have a fitted effect of over 55% in size
Summary of the method: as §1

[5] = SW1088 Cancer Cell Toxicity qHTS against the NCATS CANVASS Library (AID 1347350); details: SW1088 viability, CellTiter-Glo luminescence, 72 h; at 38.3 µM (top of the series); further: nearly all actives have a fitted effect of over 75% in size
Summary of the method: as §1

[6] = U-118MG Cancer Cell Toxicity qHTS against the NCATS CANVASS Library (AID 1347351); details: outcome: dose series up to 38.3 µM
Summary of the method: as §1

[7] = COV-362 Cancer Cell Toxicity qHTS against the NCATS CANVASS Library (AID 1347352)
Summary of the method: (§2)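 1000 cells/well, 4 h pre-incubation 37 °C/5% CO2; 11-pnt titration; 72 h; CellTiter-Glo 15 min RT, luminescence.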

[8] = A2780 Cisplatin Sensitive Ovarian Cancer Cell Toxicity qHTS against the NCATS CANVASS Library (AID 1347353); details: outcome: dose series up to 46.1 µM; further: nearly all actives have a fitted effect of over 60% in size
Summary of the method: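 750 cells/well, 4 h settle; 11-pt cpd titration; 72 h, 37 °C, 5% CO2; ATPLite 10 min RT; luminescence read.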

[9] = UWB1.289-WTBRCA1 Cancer Cell Toxicity qHTS against the NCATS CANVASS Library (AID 1347354); details: outcome: dose series up to 38.3 µM
Summary of the method: as §2

[10] = HPAF-II 24hr Apoptosis Induction qHTS against the NCATS CANVASS Library (AID 1347356)
Summary of the method: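 500 HPAF-II cells/well; compounds in 11-pnt qHTS; 24 h, 37 C/5% CO2; Caspase-Glo 3/7 added, 15 min RT dark; luminescence read. Doxorubicin control.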

[11] = HEK293 18hr Apoptosis Induction qHTS against the NCATS CANVASS Library (AID 1347357)
Summary of the method: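 Caspase-Glo 3/7 luminescence (15 min, room temperature) measured apoptosis after an 18-hour, 37 degrees C exposure of HEK293 cells (500 cells/well) to compounds in 11 points.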

[12] = HPAF-II 12hr Apoptosis Induction qHTS against the NCATS CANVASS Library (AID 1347358)
Summary of the method: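 Caspase-Glo 3/7 luminescence (DEVD substrate) reports caspase activity in HPAF-II cells after 12 h compound treatment at 37 degrees C. Compounds were tested in an 11-point series. Doxorubicin served as control.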

[13] = HEK293 24hr Apoptosis Induction qHTS against the NCATS CANVASS Library (AID 1347359)
Summary of the method: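 HEK293 cells, 500 per well, exposed to an 11-point compound series for 24 hours at 37 degrees C. Caspase 3/7 activity read by Caspase-Glo luminescence (DEVD substrate) after 15 min at room temperature.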

[14] = HPAF-II 18hr Apoptosis Induction qHTS against the NCATS CANVASS Library (AID 1347360)
Summary of the method: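 Caspase-3/7 activation was measured with luminescent Caspase-Glo 3/7 reagent (15 min, RT) in HPAF-II cancer cells (500 cells/well). Before detection, cells had been treated for 18 h at 37 C with compounds (11 points).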

[15] = HEK293 12hr Apoptosis Induction qHTS against the NCATS CANVASS Library (AID 1347361)
Summary of the method: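 HEK293 cells (500/well, DMEM + 10% FBS) were exposed to natural products across an 11-point series for 12 hours at 37 degrees C. Caspase-3/7 activity was then measured with DEVD luciferase luminescence after 15 min at room temperature.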

[16] = target: Luciferin 4-monooxygenase (Photinus pyralis) (UniProt P08659); experiment: Firefly luciferase counterscreen qHTS: Assay Interference Panel against the NCATS CANVASS Library (AID 1347363)
Luciferin 4-monooxygenase (Photinus pyralis), sequence (P08659 whole entry, looked up): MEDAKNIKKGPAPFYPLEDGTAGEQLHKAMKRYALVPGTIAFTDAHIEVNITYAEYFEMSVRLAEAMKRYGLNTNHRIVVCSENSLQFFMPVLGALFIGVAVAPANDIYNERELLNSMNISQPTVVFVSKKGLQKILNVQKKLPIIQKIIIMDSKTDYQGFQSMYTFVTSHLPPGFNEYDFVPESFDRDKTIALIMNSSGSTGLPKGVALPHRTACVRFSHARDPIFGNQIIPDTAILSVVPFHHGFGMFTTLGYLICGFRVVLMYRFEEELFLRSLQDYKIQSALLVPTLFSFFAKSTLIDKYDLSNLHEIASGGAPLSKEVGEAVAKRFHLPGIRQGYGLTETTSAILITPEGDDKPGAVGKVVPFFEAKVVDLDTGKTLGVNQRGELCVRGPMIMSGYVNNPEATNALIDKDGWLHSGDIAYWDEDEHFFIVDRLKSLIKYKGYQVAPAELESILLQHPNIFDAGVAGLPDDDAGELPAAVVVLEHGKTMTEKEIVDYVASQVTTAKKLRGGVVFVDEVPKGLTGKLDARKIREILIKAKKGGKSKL
Summary of the method: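 Purified P. pyralis luciferase (0.04 ug/mL, 4x reagent) added to Tris-acetate buffer with 0.013 mM D-luciferin, 0.013 mM ATP and 13.3 mM Mg-acetate; compounds preincubated 15 min, then luminescence read after 5 min, RT.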

[17] = KB-8-5-11 Cancer Cell Toxicity qHTS against the NCATS CANVASS Library (AID 1347364); further: nearly all actives have a fitted effect of over 75% in size
Summary of the method: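 CellTiter-Glo luminescence after 72 h exposure; 500 KB-8-5-11 cells/well, DMEM/10% FBS, 37C, 5% CO2; compounds in 11-pt qHTS. Follow-up confirmation included medium with 1uM tariquidar.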

[18] = Panc-1005 Cancer Cell Toxicity qHTS against the NCATS CANVASS Library (AID 1347349); further: nearly all actives have a fitted effect of over 60% in size
Summary of the method: as §1

[19] = HEK-293 Cancer Cell Toxicity qHTS against the NCATS CANVASS Library (AID 1347355); further: nearly all actives have a fitted effect of over 65% in size
Summary of the method: as §2

[20] = test system: NAD(P)H diaphorase (Clostridium kluyveri); experiment: Diaphorse counterscreen qHTS: Assay Interference Panel against the NCATS CANVASS Library (AID 1347362)
Summary of the method: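 Clostridium kluyveri diaphorase in PBS + 0.01% Tween-20 preincubated 15 min with compounds. Resazurin and NADH then added for 5 min at room temperature in the dark; resorufin fluorescence read (ex 525, em 598).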

Measured: outcome

O=C(O)C(O)Cc1ccc(O)c(O)c1 (stereo not drawn)
not listed: [18] | [19] | [20]
inactive: all other assays above

COC(=O)[C@@H]1[C@H]2C[C@H]3c4[nH]c5ccccc5c4CCN3C[C@@H]2CC[C@@H]1O
inactive: all assays above

O=c1cc(-c2ccccc2)oc2cc(O)c(O)c(O)c12
not listed: [3] | [5] | [16] | [20]
inactive: all other assays above
